Hits are enriched below; roughly 4.6% of the tested compounds scored in any of these assays.
Tau fibril ThT – qHTS for Inhibitors of Tau Fibril Formation, Thioflavin T Binding. hit rate 2.1% among 270,000. AID 1460, 2008. recombinant tau K18 P301L, heparin-induced fibrillization, ThT fluorescence. Potency, µM (doses to about 57.4 µM), hits mostly inhibitors; note: nearly all actives have a fitted effect of over 55% in size
Target sequence (P10636 561-689 P618L limits assumed): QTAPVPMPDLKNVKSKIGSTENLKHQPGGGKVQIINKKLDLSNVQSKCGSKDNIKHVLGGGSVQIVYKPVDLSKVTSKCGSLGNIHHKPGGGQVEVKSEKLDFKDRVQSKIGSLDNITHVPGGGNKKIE
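Using a mix of unlabeled (15 uM) and Alexa 594-labeled (0.24 uM) tau K18 P301L, heparin-triggered fibrillization over 6 hr at 37 C was scored by ThT fluorescence.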
TR SRC2 fluor cs – Total Fluorescence Counterscreen for Inhibitors of the Interaction of Thyroid Hormone Receptor and Steroid Receptor Coregulator 2; hit rate 0.29% among 280,000; TRb/SRC2 Texas Red total fluorescence interference; Potency, µM (titrated, usually from 106 µM); AID 1479, 2009; active = well fitted curve in either direction with a large enough effect; inconclusive = small, poorly fitted or top-dose-only effect
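Human TRβ ligand-binding domain (0.6 uM) and Texas Red SRC2 peptide (20 nM) in Tris buffer with 1 uM T3 and 5% DMSO were incubated with pinned compound for 5 hr at ambient temperature. Total fluorescence was computed as S + 2P (555/632 nm).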
PNC assembly inh – High Content Assay for Compounds that inhibit the Assembly of the Perinucleolar Compartment; PC3M PTB-GFP, PNC prevalence imaging, 16 h; active compounds read low; activity change (PNC), negative = inhibition, % at 10 µM; hit rate 3.1% among 140,000; AID 2417, 2010;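 active = readout at or below -70, meaning at least 70% loss of cells showing the perinucleolar compartment, a nuclear body marking cancer cells; inconclusive = readout between -30 and a set limit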
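PC3M cells stably expressing PTB-GFP, 750–1000 cells/well, treated 16 h at 37 °C with compound (23 nl of library stock), in duplicate. After paraformaldehyde fixation and Hoechst stain, imaged at 20x; PNC prevalence scored by image analysis.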
Tau fluor cs – Counterscreen qHTS for Inhibitors of Tau Fibril Formation, Fluorescence Polarization; Potency, µM (doses to about 57.7 µM); AID 1463, 2008; tau K18 P301L (four-repeat tau fragment) Alexa594 fluorescence, heparin fibrillization; hit rate 0.93% among 280,000; note: nearly all actives have a fitted effect of over 55% in size
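Human K18 P301L tau (15 uM unlabeled plus 0.24 uM Alexa 594-labeled, final) in 100 mM sodium acetate pH 7 was mixed with compound and 20 uM heparin and incubated 6 hr at 37 C.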
TRb-SRC2 inh – qHTS for Inhibitors of the Interaction of Thyroid Hormone Receptor and Steroid Receptor Coregulator 2; Thyroid hormone receptor beta (Homo sapiens), P10828; TRbeta-SRC2 peptide binding, fluorescence polarization; receptor liganded with 1 µM T3; Potency, µM (top dose mostly 106 µM), usual class: inhibitors; hit rate 0.065% among 280,000; note: nearly all actives have a fitted effect of over 50% in size
Target sequence (P10828 whole entry, looked up): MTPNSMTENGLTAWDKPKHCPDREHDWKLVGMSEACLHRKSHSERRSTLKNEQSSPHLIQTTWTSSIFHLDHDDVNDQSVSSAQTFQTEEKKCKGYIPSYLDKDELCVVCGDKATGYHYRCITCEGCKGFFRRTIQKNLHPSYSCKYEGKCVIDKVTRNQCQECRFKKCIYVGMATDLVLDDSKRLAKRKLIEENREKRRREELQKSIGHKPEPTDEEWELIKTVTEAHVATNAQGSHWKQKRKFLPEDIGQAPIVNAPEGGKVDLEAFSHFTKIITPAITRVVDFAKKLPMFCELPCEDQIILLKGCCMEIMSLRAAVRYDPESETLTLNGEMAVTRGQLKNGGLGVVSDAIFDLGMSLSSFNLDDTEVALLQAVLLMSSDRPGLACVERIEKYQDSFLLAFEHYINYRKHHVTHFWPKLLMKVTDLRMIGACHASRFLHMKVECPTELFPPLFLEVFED
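Compounds were added to 0.6 uM TRb ligand-binding domain and 20 nM Texas Red-labeled SRC2 peptide in Tris buffer containing 1 uM T3, incubated 5 hr at ambient temperature, then read by fluorescence polarization.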
Tau fibril FP – qHTS for Inhibitors of Tau Fibril Formation, Fluorescence Polarization; hit rate 0.39% among 280,000; K18 P301L tau heparin fibrillization, Alexa594 FP, 6 h; Microtubule-associated protein tau (Homo sapiens), P10636; Potency, µM (highest dose often 57.7 µM), actives largely listed as inhibitors; note: nearly all actives have a fitted effect of over 55% in size
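Human tau K18 […] P301L fragment, 15 uM unlabeled plus 0.24 uM Alexa 594-labeled tau (final), with compound and 20 uM heparin in 100 mM sodium acetate pH 7; 6 hr at 37 C, then Alexa 594 FP read.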
Each line names hits and unclear results; the compound was inactive in the other large screens; [ ] = remark or other dose. Unless noted, calls come from the whole dose curve; as a rule, active = well fitted curve in the direction sought with a large enough effect; inconclusive = small, poorly fitted or top-dose-only effect, or another doubt; inactive = no such curve, though single readings can be large; an effect the other way counts as inactive or inconclusive.

Oc1c(Cl)cc(Cl)cc1C=Nc1ccc2c(c1)OCCO2	Tau fibril ThT 16µM, PNC assembly inh inconclusive
COc1cc(NC(=O)c2ccco2)c(OC)cc1NC(=O)Nc1ccc(Cl)cc1	Tau fibril ThT inconclusive, Tau fluor cs 8.9µM[quencher]
Cc1cc(NC(=S)N(CCCN2CCOCC2)Cc2ccco2)ccc1Cl	PNC assembly inh -118
CCc1ccccc1NC(=O)N1CCOc2ccccc21	TR SRC2 fluor cs 0.0089µM[quencher] (no result: PNC assembly inh)
CCN(CC)C(=O)c1ccc(Nc2nnc(-c3ccc(C)c(S(=O)(=O)NC)c3)c3ccccc23)cc1	none (no result: PNC assembly inh)
C=CC[n+]1c(-c2ccc(OCC)cc2)csc1NNC(=O)Nc1ccccc1	Tau fibril ThT 13µM, Tau fluor cs inconclusive
Cc1c(C(=O)NCCSCc2ccccc2Cl)cccc1[N+](=O)[O-]	PNC assembly inh inconclusive, Tau fluor cs inconclusive
CCOC(=O)c1cc(C)nc(SC)c1C#N	none (no result: PNC assembly inh)
CCOC(=O)c1cccc(NC(=O)C2CCN(S(=O)(=O)c3cccs3)CC2)c1	Tau fibril ThT inconclusive, PNC assembly inh inconclusive, Tau fluor cs inconclusive
Cc1cc(O)c(/C=N/OCc2ccc(Cl)cc2Cl)c(=O)o1	none (no result: PNC assembly inh)
CC1=CC(C)C(C(=O)O)C(C(=O)O)C1 (stereo not given)	PNC assembly inh -81
C[C@@H]1O[C@H](O[C@@H]2\C=C/C=C\C=C/C=C\C[C@H](C)OC(=O)/C=C\[C@H]3O[C@@H]3C[C@H](O)C[C@]3(O)C[C@@H](O)[C@@H](C(=O)O)[C@H](C2)O3)[C@@H](O)[C@H](N)[C@@H]1O (stereo in doubt)	none (no result: Tau fibril ThT, PNC assembly inh, Tau fluor cs, Tau fibril FP)
C=CCn1c(NCCOC)nc2c1c(=O)n(C)c(=O)n2C	none
Cc1cc(C)n(C(=O)c2ccc(Cn3nc(C)c(Br)c3C)o2)n1	PNC assembly inh -100.0
Cc1cccc(NC(=O)c2ccc(S(=O)(=O)C(F)F)cc2)c1C	PNC assembly inh -100
c1csc(CSc2nc3ccccc3s2)c1	none
COCCCNC(=O)CN(c1cc(Cl)cc(Cl)c1)S(C)(=O)=O	PNC assembly inh -100
Nc1ccc(-c2nc3ccc(-c4nc5ccc(N)cc5[nH]4)cc3[nH]2)cc1	Tau fibril ThT 13µM, TR SRC2 fluor cs 45µM[quencher], Tau fluor cs 13µM[quencher] (no result: PNC assembly inh)
Cc1ccc(OCC(=O)Nc2ccc(S(=O)(=O)N3CCCCC3)cc2)c([N+](=O)[O-])n1	none (no result: PNC assembly inh)
COC(=O)COC(=O)CC(CC(N)=O)c1ccccc1 (stereo not given)	none
CC(=O)N1CCN(C(=S)c2ccc([N+](=O)[O-])cc2)CC1	none
COC(=O)C1=C(C)NC(C)=C(C(=O)OC(C)C)C1c1cccc2nonc12 (stereo not given)	none (no result: PNC assembly inh)
CC(=O)Nc1ccc(NC2=C(Cl)C(=O)c3ccccc3C2=O)cc1	Tau fibril ThT 2µM, Tau fluor cs 2.2µM[quencher], Tau fibril FP 10µM (no result: PNC assembly inh)
COc1ccc(NC(=O)Nc2cc(C)ccc2OC)cc1	Tau fibril ThT inconclusive, PNC assembly inh -82, Tau fluor cs inconclusive
Cc1ccc(C)c(CN2CCCN(C(=O)Cn3ncc4c3-c3ccccc3OC4)C2)c1	none
CCC(CNc1cc(OC)cc2cccnc12)NC1CCCCC1 (stereo not given)	Tau fibril ThT inconclusive, TRb-SRC2 inh inconclusive (no result: PNC assembly inh)
Oc1ccc(N=C/C=C/c2ccc(Br)cc2)cc1-c1nc2ccccc2s1	Tau fibril ThT 11µM, Tau fluor cs inconclusive
COc1ccc(C(C2C(=O)CC(C)(C)CC2=O)C2C(=O)CC(C)(C)CC2=O)cc1	none (no result: PNC assembly inh)
CC1=CN2C(=N)/C(=C/c3ccc([N+](=O)[O-])o3)C(=O)N=C2S1	Tau fibril ThT 13µM, TR SRC2 fluor cs 45µM[fluorescent], PNC assembly inh inconclusive, Tau fluor cs inconclusive, Tau fibril FP inconclusive
CCCSc1ncc(Cl)c(C(=O)Nc2sc3c(c2C(N)=O)CCCC3)n1	none (no result: PNC assembly inh)
O=C(O)CCNS(=O)(=O)c1ccc2ccccc2c1	none
CC12CC(NC(=O)N1CCc1ccccc1)c1ccccc1O2 (stereo not given)	none
O=c1c(-c2ccc([N+](=O)[O-])cc2)coc2c(O)c(O)ccc12	none (no result: Tau fibril ThT, PNC assembly inh)
COCCCNC(=O)c1c(NC(=O)c2nc(S(C)(=O)=O)ncc2Cl)sc2c1CCCC2	Tau fibril ThT 13µM (no result: PNC assembly inh)
Cc1[nH]nc(N2CCCCCC2)c1[N+](=O)[O-]	none
C=C1c2cccc(OC)c2O[C@H](C(=O)OCC)[C@@H]1CC(CC)CCCC (stereo not given in full)	none (no result: PNC assembly inh)
Cc1ccc(NC(=O)CSc2nc(N)c3c4c(sc3n2)CSC(C)(C)C4)cc1	PNC assembly inh -93, Tau fibril FP inconclusive
CCOc1ccc(S(=O)(=O)N(C)c2ccc(OCC(=O)OCc3c(C)noc3C)cc2)cc1	none
CC(C)CCNC(=O)C(c1ccc(O)cc1)N(Cc1cccs1)C(=O)C1COc2ccccc2O1 (stereo not given)	none
c1cn(C23CC4CC(CC(C4)C2)C3)cn1	PNC assembly inh inconclusive
CC(C)C(=O)NC(c1ccccc1)c1cc([N+](=O)[O-])c2cccnc2c1O (stereo not given)	Tau fibril ThT inconclusive
Cc1ccc(C(C(=O)NCc2ccco2)N(Cc2ccco2)C(=O)CNC(=O)c2ccco2)cc1 (stereo not given)	Tau fibril ThT 7.1µM, PNC assembly inh inconclusive, Tau fibril FP inconclusive
NC(=O)c1sc2nc3c(c(-c4ccco4)c2c1N)CCC3	Tau fibril ThT inconclusive, PNC assembly inh inconclusive
O=C(CNC(=O)C1CCCCC1)OCc1cc(=O)oc2ccc3ccccc3c12	none
Cc1c(Cl)cccc1N1C(=O)C2ON(c3ccccc3)C(c3cccnc3)C2C1=O (stereo not given)	none
CO[C@@H]1[C@@H](OC(N)=O)[C@@H](O)[C@H](Oc2ccc3c(O)c(NC(=O)c4ccc(O)c(CC=C(C)C)c4)c(=O)oc3c2C)OC1(C)C	none (no result: PNC assembly inh)
O=C(CSc1nc2ncc(Br)cc2[nH]1)c1ccc([N+](=O)[O-])cc1	Tau fibril ThT 28.2µM, PNC assembly inh inconclusive, Tau fluor cs inconclusive, Tau fibril FP inconclusive
COc1cc2cc(CN(Cc3nnnn3Cc3ccco3)C3CCCCC3)c(=O)[nH]c2cc1OC	Tau fibril ThT 15.8µM, Tau fluor cs inconclusive, Tau fibril FP inconclusive
O=C(Cc1ccccc1)Nc1nc(-c2cccc([N+](=O)[O-])c2)cs1	PNC assembly inh -103
CCOC(=O)CSC1=NC(=O)/C(=C/c2ccc(OC)cc2)S1	Tau fibril ThT inconclusive, PNC assembly inh -91
CNc1cc([N+](=O)[O-])ccc1OCc1ccccc1	Tau fibril ThT 11µM, Tau fluor cs inconclusive (no result: PNC assembly inh)

High-throughput results from PubChem.
